# Experimental data taken from the supplement of paper PMC8371130.
# Structures can show the parent of a compound that is named as a salt.
# Test system: HL-1
# Assay: relative cell viability (CellTiter-Glo) vs DMSO control (% of DMSO control); higher = more viable cells
# Method in brief: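 In 384-well plates, 1000 HL-1 mouse atrial cardiomyocytes per well were plated with compounds at 40, 200, 1000 or 5000 nM in 0.01% DMSO. Hypoxia at 1% O2 for 48 h began one day later and was followed by 24 h of reoxygenation, with parallel plates held in normoxia. CellTiter-Glo luminescence gave cell viability relative to vehicle-treated control cells.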
# [1] = oxygen condition: hypoxia 48 h (1% O2) + reoxygenation 24 h, 40 nM
# [2] = oxygen condition: hypoxia 48 h (1% O2) + reoxygenation 24 h, 200 nM
# [3] = oxygen condition: hypoxia 48 h (1% O2) + reoxygenation 24 h, 1000 nM
# [4] = oxygen condition: hypoxia 48 h (1% O2) + reoxygenation 24 h, 5000 nM
# [5] = oxygen condition: normoxia 72 h, 40 nM
# [6] = oxygen condition: normoxia 72 h, 200 nM
# [7] = oxygen condition: normoxia 72 h, 1000 nM
# [8] = oxygen condition: normoxia 72 h, 5000 nM
SMILES,relative cell viability [1],relative cell viability [2],relative cell viability [3],relative cell viability [4],relative cell viability [5],relative cell viability [6],relative cell viability [7],relative cell viability [8]
O=C1[C@H](CC[C@H](O)c2ccc(F)cc2)[C@@H](c2ccc(O)cc2)N1c1ccc(F)cc1 [Ezetimibe],111,104,108,115,111,112,116,112
CNC[C@@H](O)c1ccc(O)c(O)c1 [L-Adrenaline],102,99.7,100,99.2,100,101,95.7,95.4
CCOC(=O)[C@H](CCc1ccccc1)N[C@@H](C)C(=O)N1CCC[C@H]1C(=O)O [Enalapril maleate],101,101,103,105,98.5,103,99.2,99
CN1CCN(C2=Nc3cc(Cl)ccc3Nc3ccccc32)CC1 [Clozapine],105,104,105,99.9,96,108,113,102
CNCC[C@H](Oc1cccc2ccccc12)c1cccs1 [Duloxetine HCl],92,96,99.8,92.8,89.9,94.3,106,104
Cc1nc2c([nH]1)-c1ccccc1N(C(=O)c1ccc(NC(=O)c3ccccc3-c3ccccc3)cc1)CC2 [Conivaptan HCl],100,98.8,46.4,47.7,98,84.2,89.2,36.5
CCCCC1C(=O)N(c2ccccc2)N(c2ccccc2)C1=O [Phenylbutazone],100,104,93.3,110,102,112,43.1,112
O=C(O)C1(C(=O)O)CCC1.[NH2-].[NH2-].[Pt+2] [Carboplatin],110,109,95.3,112,100,106,108,119
O=C(c1ccc(OCCN2CCCCC2)cc1)c1c(-c2ccc(O)cc2)sc2cc(O)ccc12 [Evista],111,107,106,54,112,107,109,68.7
O=c1cc[nH]c(=S)[nH]1 [2-Thiouracil],99.6,105,104,104,102,103,100,114
CN(CCOc1ccc(CC2SC(=O)NC2=O)cc1)c1ccccn1 (stereo unspecified) [Rosiglitazone],104,104,98.3,104,99.2,105,98.4,104
COc1cc(C(C)=O)ccc1OCCCN1CCC(c2noc3cc(F)ccc23)CC1 [Iloperidone],108,104,107,107,99.6,109,119,109
Cc1c(OCC(F)(F)F)ccnc1C[S@@+]([O-])c1nc2ccccc2[nH]1 [Dexlansoprazole],105,101,107,105,101,97.7,104,91.9
CCCCCOC(=O)Nc1nc(=O)n([C@@H]2O[C@H](C)[C@@H](O)[C@H]2O)cc1F [Capecitabine],104,94.1,106,119,105,113,119,129
CNC[C@H](O)c1cccc(O)c1 [Phenylephrine HCl],110,108,102,109,110,108,117,118
CCc1ccc(CCOc2ccc(CC3SC(=O)NC3=O)cc2)nc1 (stereo unspecified) [Pioglitazone hydrochloride],106,97.2,103,106,94.5,97.9,101,103
CC[C@@H]1/C=C(\C)C[C@H](C)C[C@H](OC)[C@H]2O[C@@](O)(C(=O)C(=O)N3CCCC[C@H]3C(=O)O[C@H](/C(C)=C/[C@@H]3CC[C@H](Cl)[C@H](OC)C3)[C@H](C)[C@@H](O)CC1=O)[C@H](C)C[C@@H]2OC [Pimecrolimus],98.7,93.8,101,104,96.8,99.1,94.7,106
C[C@]12CC[C@H](O)CC1=CC[C@@H]1[C@@H]2CC[C@]2(C)C(c3cccnc3)=CC[C@@H]12 [Abiraterone],74.6,72.2,86.7,116,61.2,67.9,78.7,112
O=C(O)c1cc(=O)c2ccccc2o1 [Chromocarb],103,105,109,110,111,103,107,115
COc1cc2nc(N3CCN(C(=O)C4COc5ccccc5O4)CC3)nc(N)c2cc1OC (stereo unspecified) [Doxazosin mesylate],104,107,108,106,105,102,103,114
Nc1nc2ccc(OC(F)(F)F)cc2s1 [Riluzole],102,105,108,111,103,104,107,107

SMILES,relative cell viability [1],relative cell viability [2],relative cell viability [3],relative cell viability [4],relative cell viability [5],relative cell viability [6],relative cell viability [7],relative cell viability [8]
CS(=O)(=O)c1ccc(C(=O)Nc2ccc(Cl)c(-c3ccccn3)c2)c(Cl)c1 [Vismodegib],103,107,108,117,104,110,114,112
C=C1/C(=C\C=C2/CCC[C@]3(C)[C@@H]([C@H](C)CCCC(C)C)CC[C@@H]23)C[C@@H](O)C[C@@H]1O [Alfacalcidol],109,104,118,106,108,104,88.5,106
CO[C@H]1C[C@@H]2CC[C@@H](C)[C@@](O)(O2)C(=O)C(=O)N2CCCC[C@H]2C(=O)O[C@H]([C@H](C)C[C@@H]2CC[C@@H](OC(=O)C(C)(CO)CO)[C@H](OC)C2)CC(=O)[C@H](C)/C=C(\C)[C@@H](O)[C@@H](OC)C(=O)[C@H](C)C[C@H](C)/C=C/C=C/C=C/1C [Temsirolimus],70.7,67.6,74.2,61.7,60.2,67.5,81.1,44
Cc1nc2n(c(=O)c1CCN1CCC(c3noc4cc(F)ccc34)CC1)CCCC2O (stereo unspecified) [Paliperidone],106,107,106,104,104,109,105,118
CN(C)CCCN1c2ccccc2Sc2ccc(Cl)cc21 [Chlorpromazine],104,103,106,107,97.1,100,106,117
CC1=C(/C=C/C(C)=C/C=C/C(C)=C/C(=O)O)C(C)(C)CCC1 [Tretinoin],113,109,110,100,112,106,101,121
N[C@H](Cc1ccccc1)C(=O)O [D-Phenylalanine],103,99.4,109,111,92,101,108,116
CC[C@@H]1C(=O)OC[C@@H]1Cc1cncn1C [Pilocarpine HCl],104,111,105,110,115,104,106,119
CC(C)NCC(O)COc1ccc(CCOCC2CC2)cc1 (stereo unspecified) [Betaxolol],99.8,98.5,100,101,96.4,100,99.6,108
Cc1ccc(Nc2nccc(N(C)c3ccc4c(C)n(C)nc4c3)n2)cc1S(N)(=O)=O [Pazopanib],104,108,102,116,92.7,102,110,110
Nc1ccn([C@@H]2O[C@H](CO)[C@@H](O)[C@@H]2O)c(=O)n1 [Cytarabine],89.2,75.5,44.9,5.82,84.9,64.3,35.7,4.29
CCOC(=O)OC(C)OC1=C(C(=O)Nc2ccccn2)N(C)S(=O)(=O)c2ccccc21 (stereo unspecified) [Ampiroxicam],110,102,104,121,101,101,102,120
CN(c1nccc(=O)[nH]1)C1CCN(c2nc3ccccc3n2Cc2ccc(F)cc2)CC1 [Mizolastine],97.1,98.1,101,108,97.3,94.6,101,107
CS(=O)(=O)Nc1ccc([N+](=O)[O-])cc1Oc1ccccc1 [Nimesulide],105,105,109,103,108,105,102,104
CCCCC(=O)O[C@H]1CC[C@H]2[C@@H]3CCc4cc(O)ccc4[C@H]3CC[C@]12C [Estradiol valerate],100,103,108,108,98.8,103,102,118
COC(=O)CCc1ccc(OCC(O)CNC(C)C)cc1 (stereo unspecified) [Esmolol HCl],103,104,105,80.4,104,104,108,112
NC(N)=Nc1nc(CSCC/C(N)=N/S(N)(=O)=O)cs1 [Famotidine],103,101,114,120,107,101,97.9,108
CN(C)/N=N/c1[nH]cnc1C(N)=O [Dacarbazine],97.5,107,110,113,105,106,107,113
N=C(N)NC(=O)c1nc(Cl)c(N)nc1N [Amiloride hydrochloride dihydrate],101,106,107,118,101,102,106,111
Nc1ncn([C@@H]2O[C@H](CO)[C@@H](O)[C@H]2O)c(=O)n1 [Azacitidine],105,101,102,83,98.6,103,90.1,84.5
O=C(Nc1ccc([N+](=O)[O-])cc1Cl)c1cc(Cl)ccc1O [Niclosamide],10,3.13,58.1,17.5,8.34,2.9,56.2,7.03
